Consider 36 molecules from PubChem BioAssay (EPA / NIEHS).

Each structure is given as a SMILES string. Results filed as inconclusive are left out. Active and inactive are the calls of the source. The calls were made as follows, unless noted: active = hit-call score of the fitted dose curve at least 0.9, where 1 is the maximum; inconclusive = response in the unintended direction; inactive = score below 0.9.

Read-out in the first test: Cytochrome P450 (CYP24A1_1), CYP24A1 (gene 1591)
Briefly: LTEA_HepaRG_CYP24A1_1: Life Technologies and Expression Analysis (LTEA) Assay for Cytochrome P450 (CYP24A1_1) using HepaRG (AID 2283671; active = hit-call score of the fitted dose curve at least 0.9, where 1 is the maximum; inactive = score below 0.9). To be noted: mRNA level, 48 h; actives raise or lower the signal. A digest of the protocol: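 Cultures of human HepaRG were treated in duplicate for 48 h (0.5% DMSO vehicle, highest dose 100 uM). CYP24A1 mRNA by qRT-PCR, normalized to ACTB, GAPDH, POLR2A.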
As to `CSc1nc(NC(C)C)nc(NC(C)C)n1`, the outcome was inactive.

`CC[C@H](C)[C@H]1O[C@]2(C=C[C@@H]1C)C[C@@H]1C[C@@H](C/C=C(\C)[C@@H](O[C@H]3C[C@H](OC)[C@@H](O[C@H]4C[C@H](OC)[C@@H](NC)[C@H](C)O4)[C@H](C)O3)[C@@H](C)/C=C/C=C3\CO[C@@H]4[C@H](O)C(C)=C[C@@H](C(=O)O1)[C@]34O)O2`: the call was inactive.

As for `CCCCN(CC)c1c([N+](=O)[O-])cc(C(F)(F)F)cc1[N+](=O)[O-]`, the molecule was classed as inactive.

For the molecule `CCc1cccc(CC)c1N(COC)C(=O)CCl`, the molecule was classed as inactive.

As to `CC(COc1ccc(Oc2ccccc2)cc1)Oc1ccccn1` (stereo not given), the call was inactive.

Read-out in the next test: glucuronosyltransferase (UGT1A1), UGT1A1 (gene 54658)
Briefly: CLD_UGT1A1_6hr: CellzDirect (CLD) Gene Expression Assay for glucuronosyltransferase (UGT1A1) at 6 hours (AID 2283672).
Settings: not given
A digest of the protocol: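 UGT1A1 mRNA induction, read by quantitative nuclease protection assay, 6 h after dosing primary human hepatocytes (two donors, 0.2% DMSO vehicle). Gain of signal fitted relative to vehicle.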
As for `COc1ccc(C(=CC(=O)N2CCOCC2)c2ccc(Cl)cc2)cc1OC`, the molecule was called inactive.

In the case of `CCCCOC(=O)c1ccccc1C(=O)O`, the molecule was called inactive.

Turning to `CC(C1CC1)C(O)(Cn1cncn1)c1ccc(Cl)cc1` (stereo not given), the result was inactive.

Take `CCOC(=O)COc1cc(-c2nn(C)c(OC(F)F)c2Cl)c(F)cc1Cl`: the molecule was called inactive.

`CCOP(=O)(NC(C)C)Oc1ccc(SC)c(C)c1` (stereo not given): the result was inactive.

`C#CC(C)(C)NC(=O)c1cc(Cl)cc(Cl)c1`: the molecule was classed as inactive.

On to `CSc1nc(NC(C)C)nc(NC(C)C)n1`, for which the molecule was classed as inactive.

Regarding `CCOP(=S)(OCC)SCCSCC`, the outcome was inactive.

Regarding `CC(Oc1cccc(Cl)c1)C(=O)O` (stereo not given), the molecule was classed as inactive.

Consider `CC[C@H](C)[C@H]1O[C@]2(C=C[C@@H]1C)C[C@@H]1C[C@@H](C/C=C(\C)[C@@H](O[C@H]3C[C@H](OC)[C@@H](O[C@H]4C[C@H](OC)[C@@H](NC)[C@H](C)O4)[C@H](C)O3)[C@@H](C)/C=C/C=C3\CO[C@@H]4[C@H](O)C(C)=C[C@@H](C(=O)O1)[C@]34O)O2`, for which the outcome was inactive.

Take `CCCCN(CC)c1c([N+](=O)[O-])cc(C(F)(F)F)cc1[N+](=O)[O-]`: the outcome was inactive.

For the molecule `CCc1cccc(CC)c1N(COC)C(=O)CCl`, the call was inactive.

For the molecule `CC(C)=CC1C(C(=O)OCN2C(=O)C3=C(CCCC3)C2=O)C1(C)C` (stereo not given), the call was inactive.

Regarding `COc1cc(OC)nc(Sc2cccc(Cl)c2C(=O)O)n1`, the molecule was classed as inactive.

Take `CC(COc1ccc(Oc2ccccc2)cc1)Oc1ccccn1` (stereo not given): the result was inactive.

As to `CC1=NNC(=O)N(/N=C/c2cccnc2)C1`, the molecule was called inactive.

For `CN(C)C(=O)Nc1cccc(C(F)(F)F)c1`, the molecule was classed as inactive.

On to `CC(C)N(C(=O)SCC(Cl)=C(Cl)Cl)C(C)C`, for which the molecule was classed as inactive.

In the case of `CNC(=O)ON=C(SC)C(=O)N(C)C`, the molecule was classed as inactive.

Turning to `CNC(=O)ON=C(C)SC`, the call was inactive.

As to `CN1COCN(Cc2cnc(Cl)s2)C1=N[N+](=O)[O-]`, the molecule was classed as inactive.

For the molecule `CCCCOC(=O)[C@@H](C)Oc1ccc(Oc2ccc(C#N)cc2F)cc1`, the call was inactive.

As to `O=C(O)c1cc(Oc2ccc(C(F)(F)F)cc2Cl)ccc1[N+](=O)[O-]`, the result was inactive.

`CC(=NC#N)N(C)Cc1ccc(Cl)nc1`: the call was inactive.

For the molecule `C[N+]1(C)CCCCC1`, the outcome was inactive.

Turning to `CCc1cnc(C2=NC(C)(C(C)C)C(=O)N2)c(C(=O)O)c1` (stereo not given), the result was inactive.

With `C#CCC1=C(C)C(OC(=O)C2C(C=C(C)C)C2(C)C)CC1=O` (stereo not given), the call was inactive.

Take `CCCOc1nn(C(=O)NS(=O)(=O)c2ccccc2C(=O)OC)c(=O)n1C`: the molecule was classed as inactive.

Turning to `Cc1cc(C2CC2)nc(Nc2ccccc2)n1`, the outcome was inactive.

In the case of `CCNc1nc(Cl)nc(NC(C)(C)C#N)n1`, the molecule was called inactive.

Consider `CCOP(=O)(OCC)Oc1cc(C)nc(C(C)C)n1`, for which the result was inactive.

`CC(C)[C@H](C(=O)O[C@H](C#N)c1cccc(Oc2ccccc2)c1)c1ccc(Cl)cc1`: the molecule was classed as inactive.

As to `CSc1nnc(C(C)(C)C)c(=O)n1N`, the outcome was inactive.

As to `CCCCSP(=O)(SCCCC)SCCCC`, the call was inactive.

On to `C[Si](Cn1cncn1)(c1ccc(F)cc1)c1ccc(F)cc1`, for which the outcome was inactive.

For `CCC(CC)Nc1c([N+](=O)[O-])cc(C)c(C)c1[N+](=O)[O-]`, the result was inactive.

Read-out in another test: xenobiotic metabolism (CYP1A1), CYP1A1 (gene 1543)
Nature of the test: CLD_CYP1A1_24hr: CellzDirect (CLD) Gene Expression Assay for xenobiotic metabolism (CYP1A1) at 24 hours (AID 2283673).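 Also: CYP1A1 mRNA level by quantitative nuclease protection with chemiluminescence.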
Settings: not given
The essentials:
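Transcript levels were read at 24 h by qNPA chemiluminescence in human liver primary cells. Cells got daily fresh dosing at multiple concentrations (vehicle 0.2% DMSO). Induction fitted upward against DMSO; phase-contrast cytotoxicity annotated.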
On to `COc1ccc(C(=CC(=O)N2CCOCC2)c2ccc(Cl)cc2)cc1OC`, for which the molecule was called inactive.

Regarding `CCOP(=O)(NC(C)C)Oc1ccc(SC)c(C)c1` (stereo not given), the half-maximal activity concentration (AC50) was 20 µM (active).

For `CSc1nc(NC(C)C)nc(NC(C)C)n1`, the half-maximal activity concentration (AC50) was 6.14 µM (active).

Turning to `CC(Oc1cccc(Cl)c1)C(=O)O` (stereo not given), the molecule was classed as inactive.

Regarding `CCCCN(CC)c1c([N+](=O)[O-])cc(C(F)(F)F)cc1[N+](=O)[O-]`, the AC50 is 8.49 µM (active).

Turning to `CC(C)=CC1C(C(=O)OCN2C(=O)C3=C(CCCC3)C2=O)C1(C)C` (stereo not given), the result was inactive.

As for `CC(COc1ccc(Oc2ccccc2)cc1)Oc1ccccn1` (stereo not given), the molecule was classed as inactive.

Take `Cc1cc(C2CC2)nc(Nc2ccccc2)n1`: the AC50 is 29.9 µM (active).

Read-out in a further test: ABC Transporter (ABCB11), ABCB11 (gene 8647)
Nature of the test: CLD_ABCB11_24hr: CellzDirect (CLD) Gene Expression Assay for ABC Transporter (ABCB11) at 24 hours (AID 2283674; active = hit-call score of the fitted dose curve at least 0.9, where 1 is the maximum; inactive = score below 0.9).
Settings: not given
A digest of the protocol:
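ABCB11 transcript was quantified by qNPA chemiluminescence in cultured human liver hepatocytes 24 hours after dosing. Fresh dosing solutions were applied on consecutive days, against a 0.2% DMSO vehicle. Cytotoxicity was noted by phase-contrast morphology.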
With `CCCCOC(=O)c1ccccc1C(=O)O`, the result was inactive.

For `C#CC(C)(C)NC(=O)c1cc(Cl)cc(Cl)c1`, the outcome was inactive.

Take `CCOP(=S)(OCC)SCCSCC`: the outcome was inactive.

As for `CC[C@H](C)[C@H]1O[C@]2(C=C[C@@H]1C)C[C@@H]1C[C@@H](C/C=C(\C)[C@@H](O[C@H]3C[C@H](OC)[C@@H](O[C@H]4C[C@H](OC)[C@@H](NC)[C@H](C)O4)[C@H](C)O3)[C@@H](C)/C=C/C=C3\CO[C@@H]4[C@H](O)C(C)=C[C@@H](C(=O)O1)[C@]34O)O2`, the half-maximal activity concentration (AC50) was 0.205 µM (active).

As for `CCc1cccc(CC)c1N(COC)C(=O)CCl`, the molecule was classed as inactive.

Consider `CC(C)=CC1C(C(=O)OCN2C(=O)C3=C(CCCC3)C2=O)C1(C)C` (stereo not given), for which the outcome was inactive.

With `COc1cc(OC)nc(Sc2cccc(Cl)c2C(=O)O)n1`, the call was inactive.

For `CC1=NNC(=O)N(/N=C/c2cccnc2)C1`, the outcome was inactive.

As to `CNC(=O)ON=C(SC)C(=O)N(C)C`, the outcome was inactive.

As for `CNC(=O)ON=C(C)SC`, the outcome was inactive.

With `CCCCOC(=O)[C@@H](C)Oc1ccc(Oc2ccc(C#N)cc2F)cc1`, the call was inactive.

As for `O=C(O)c1cc(Oc2ccc(C(F)(F)F)cc2Cl)ccc1[N+](=O)[O-]`, the molecule was classed as inactive.

Regarding `CC(=NC#N)N(C)Cc1ccc(Cl)nc1`, the result was inactive.

In the case of `CCCOc1nn(C(=O)NS(=O)(=O)c2ccccc2C(=O)OC)c(=O)n1C`, the outcome was inactive.

On to `CCOP(=O)(OCC)Oc1cc(C)nc(C(C)C)n1`, for which the result was inactive.

With `CSc1nnc(C(C)(C)C)c(=O)n1N`, the outcome was inactive.

One may read the AC50 as the concentration giving half of the maximal activity seen.
